Inconclusive results are not listed. Calls of active or inactive are those of the source. Unless noted, calls come from the whole dose curve; as a rule, active = well fitted curve in the direction sought with a large enough effect in the repeat runs; inconclusive = weak or mixed curves; inactive = no such curve, though single readings can be large; an effect the other way counts as inactive or inconclusive.
Key:
[1] = qHTS assay to identify small molecule antagonists of the glucocorticoid receptor (GR) signaling pathway - cell viability counter screen (AID 720693); note: nearly all actives have a fitted effect of over 55% in size
[2] = qHTS assay for identifying genotoxic compounds that show differential cytotoxicity against isogenic chicken DT40 cell lines with known DNA damage response pathways - wild type cell line (AID 743012); note: nearly all actives have a fitted effect of over 60% in size; note: potency is the fitted concentration of half-maximal effect
Method in brief: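 Wild type DT40, 300 cells/well, ~0.5 h settle at 37 C/5% CO2; compounds in DMSO added by pintool; 40 h at 37 C/5% CO2; CellTiter-Glo, 30 min RT; luminescence.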

[3] = qHTS assay for identifying genotoxic compounds that show differential cytotoxicity against isogenic chicken DT40 cell lines with known DNA damage response pathways - Rev3 mutant cell line (AID 743014); note: nearly all actives have a fitted effect of over 55% in size; note: potency is the fitted concentration of half-maximal effect
[4] = qHTS assay for identifying genotoxic compounds that show differential cytotoxicity against isogenic chicken DT40 cell lines with known DNA damage response pathways - Rad54/Ku70 mutant cell line (AID 743015); note: nearly all actives have a fitted effect of over 60% in size; note: potency is the fitted concentration of half-maximal effect
[5] = qHTS assay to identify small molecule antagonists of the androgen receptor (AR) signaling pathway - cell viability counter screen (AID 743033; note: nearly all actives have a fitted effect of over 45% in size)
[6] = qHTS assay to identify small molecule antagonists of the androgen receptor (AR) signaling pathway using the MDA cell line - cell viability counter screen (AID 743041; note: nearly all actives have a fitted effect of over 45% in size; note: potency is the fitted concentration of half-maximal effect)
Method in brief: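 R1881-driven MDA-kb2 AR-luc cells, 3,000/well, were dosed with library compounds for 16 h; cell health came from CellTiter-Fluor fluorescence in the reporter wells.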

[7] = target: Androgen receptor (Homo sapiens) (UniProt P10275); test: qHTS assay to identify small molecule agonists of the androgen receptor (AR) signaling pathway using the MDA cell line (AID 743040; note: nearly all actives have a fitted effect of over 20% in size; note: potency is the fitted concentration of half-maximal effect)
Method in brief: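 After a 5 h incubation at 37C and 0% CO2, MDA-kb2 reporter cells were dosed with compounds in DMSO and kept 16 h under the same conditions. Luciferase activity was then read as luminescence with ONE-Glo.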

[8] = target: Androgen receptor (Homo sapiens) (UniProt P10275); test: qHTS assay to identify small molecule antagonists of the androgen receptor (AR) signaling pathway using the MDA cell line (AID 743042; note: nearly all actives have a fitted effect of over 55% in size; note: potency is the fitted concentration of half-maximal effect)
Method in brief: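 Antagonist mode: compounds plus R1881 agonist added to MDA-kb2 AR-luc cells, incubated 16 h at 37C. Luciferase reporter luminescence quantified, with multiplexed CellTiter-Fluor readout for cell viability.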

[9] = target: Androgen receptor (Homo sapiens) (UniProt P10275); test: qHTS assay to identify small molecule antagonists of the androgen receptor (AR) signaling pathway (AID 743035; active = well fitted inhibition curve with a large enough effect in the signal ratio in the repeat runs, not every such curve was filed as active; the % refers to the signal ratio; note: potency is the fitted concentration of half-maximal effect)
Method in brief: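 Fluorescence from a beta-lactamase FRET substrate (LiveBLAzer B/G, 2 h, room temperature) measured inhibition of R1881-stimulated signaling in GeneBLAzer AR-UAS-bla HEK293 cells exposed to compound for 16 h at 37C.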

Measured: Potency

Sequence of Androgen receptor (Homo sapiens) (P10275 whole entry, looked up): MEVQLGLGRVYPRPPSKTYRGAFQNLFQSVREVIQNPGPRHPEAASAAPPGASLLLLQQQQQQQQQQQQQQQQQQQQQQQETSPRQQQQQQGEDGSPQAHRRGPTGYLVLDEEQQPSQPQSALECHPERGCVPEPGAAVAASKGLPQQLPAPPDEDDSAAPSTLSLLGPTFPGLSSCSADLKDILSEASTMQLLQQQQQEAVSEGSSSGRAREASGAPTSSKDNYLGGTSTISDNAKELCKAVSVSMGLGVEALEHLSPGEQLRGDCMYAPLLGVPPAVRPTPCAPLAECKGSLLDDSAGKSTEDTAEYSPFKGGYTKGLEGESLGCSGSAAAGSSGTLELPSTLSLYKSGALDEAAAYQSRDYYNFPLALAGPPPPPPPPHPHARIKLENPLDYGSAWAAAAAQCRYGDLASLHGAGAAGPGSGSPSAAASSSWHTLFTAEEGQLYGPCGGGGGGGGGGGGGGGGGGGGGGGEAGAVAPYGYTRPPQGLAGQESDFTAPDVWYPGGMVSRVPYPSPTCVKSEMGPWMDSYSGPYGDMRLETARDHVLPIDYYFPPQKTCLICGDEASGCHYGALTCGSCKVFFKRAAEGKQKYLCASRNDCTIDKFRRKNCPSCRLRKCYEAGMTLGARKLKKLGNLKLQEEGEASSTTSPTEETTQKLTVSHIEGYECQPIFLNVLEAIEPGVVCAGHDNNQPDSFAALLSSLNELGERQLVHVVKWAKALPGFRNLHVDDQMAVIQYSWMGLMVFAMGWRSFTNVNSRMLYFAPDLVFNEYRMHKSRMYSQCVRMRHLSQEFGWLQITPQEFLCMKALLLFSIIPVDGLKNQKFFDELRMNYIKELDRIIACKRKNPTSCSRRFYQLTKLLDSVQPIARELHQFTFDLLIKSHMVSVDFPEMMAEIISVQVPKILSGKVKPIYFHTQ

CC(C)(C)C(=O)O
not listed: [7] | [8] | [9]
inactive: all other assays above

CCCC1C(CC)=CC(CC)=CN1c1ccccc1 (stereo not drawn)
active: [2] 2.73 µM | [3] 2.17 µM | [4] 1.93 µM | [6] 54.5 µM
inactive: [1] | [5]

Cc1cc(S(=O)(=O)O)ccc1N=Nc1c(O)ccc2ccccc12
inactive: [1] | [2] | [4] | [5]
active: [3] 61.1 µM | [6] 30.6 µM

CCCCCCCC/C=C\CCCCCCCC(=O)OC
not listed: [7] | [8] | [9]
inactive: all other assays above

CC1CN(c2cc3c(cc2F)c(=O)c(C(=O)O)cn3-c2ccc(F)cc2F)CCN1 (stereo not drawn)
not listed: [7] | [8] | [9]
inactive: all other assays above

Fc1c(F)c(F)c(Br)c(F)c1F
not listed: [7] | [8] | [9]
inactive: all other assays above

CCC(=O)OC/C=C/c1ccccc1
not listed: [7] | [8] | [9]
inactive: all other assays above

CC(C)(CCl)c1ccccc1
not listed: [7] | [8] | [9]
inactive: all other assays above

CO[C@H]1O[C@H](CO)[C@@H](O)[C@H](O)[C@H]1O
not listed: [7] | [8] | [9]
inactive: all other assays above

Nc1nccs1
not listed: [7] | [8] | [9]
inactive: all other assays above

CCCCCCOC(=O)C(C)C
not listed: [7] | [8] | [9]
inactive: all other assays above

CC(C)CCCCCCOC(=O)CCCCC(=O)OCCCCCCC(C)C
active: [3] 30.6 µM
inactive: [1] | [2] | [4] | [5] | [6]

O=S1OCCO1
not listed: [7] | [8] | [9]
inactive: all other assays above

CCCOCCOCCO
not listed: [7] | [8] | [9]
inactive: all other assays above

CCOC(=O)c1ccccc1OC
not listed: [7] | [8] | [9]
inactive: all other assays above

CC(=O)Nc1ccccc1C
not listed: [7] | [8] | [9]
inactive: all other assays above

CC(=O)[C@H]1CC[C@H]2[C@@H]3C=CC4=CC(=O)CC[C@@]4(C)[C@@H]3CC[C@]12C
active: [2] 4.03 µM | [3] 3.59 µM | [4] 4.52 µM | [7] 9.02 µM
inactive: [1] | [5] | [6] | [8]

C[C@]12CCC(=O)C=C1C=C[C@@H]1[C@@H]2CC[C@@]2(C)[C@H]1CC[C@@]21CCC(=O)O1
inactive: [1] | [5] | [6]
active: [2] 16.8 µM | [3] 23.7 µM | [4] 26.6 µM

CC1=NN(c2ccc(C(=O)O)cc2)C(=O)C1
not listed: [7] | [9]
inactive: all other assays above

CCCCC(CC)C(=O)OCCOCCOCCOCCOC(=O)C(CC)CCCC (stereo not drawn)
active: [2] 27.3 µM | [3] 43.3 µM | [4] 30.6 µM
inactive: [1] | [6]

Nc1ccc(S(=O)(=O)O)c(N)c1
inactive: [1] | [2] | [3] | [4] | [6]

C=CC(C)(O)CCCC(C)CCCC(C)CCCC(C)C (stereo not drawn)
inactive: [1] | [2] | [3] | [4] | [6]

CCCCCCCCCOC(C)=O
inactive: [1] | [2] | [3] | [5] | [6]

O=c1[nH]c2ccc(S(=O)CCN3CCC(Cc4ccc(F)cc4)CC3)cc2o1 (stereo not drawn)
inactive: [1] | [6]
active: [2] 13.7 µM | [3] 4.33 µM | [4] 6.86 µM

CCCCC1C(=O)N(c2ccccc2)N(c2ccc(O)cc2)C1=O (stereo not drawn)
active: [2] 3.2 µM | [3] 5.69 µM | [4] 5.07 µM | [8] 12.7 µM
inactive: [1]

NC(=O)N(O)[C@@H]1C=C[C@H](Oc2cccc(Oc3ccc(F)cc3)c2)C1
inactive: [1] | [6]
active: [2] 54.5 µM | [3] 61.1 µM | [4] 54.5 µM

C/C=C/C=C/CCCCCCCO
active: [2] 21.7 µM | [3] 30.6 µM | [4] 24.3 µM
inactive: [1] | [6]

CCNC(=O)N1CCN(CCCC(c2ccc(F)cc2)c2ccc(F)cc2)CC1
active: [2] 5.31 µM | [3] 7.5 µM | [4] 6.68 µM | [6] 26.6 µM
inactive: [1]

Cc1c(C(=O)NN2CCCCC2)nn(-c2ccc(Cl)cc2Cl)c1-c1ccc(Cl)cc1
active: [2] 11.9 µM | [3] 11.9 µM | [4] 11.9 µM | [9] 19 µM
inactive: [1] | [7]
